Our source for the growth inhibition values is PubChem BioAssay (NCI).

The panel holds about 79,000 compounds, 15% with a hit somewhere; the sample as a whole holds those more often. A number with no mark means an inactive call. Active and inactive are the calls of the source. Rule as the data show it: active = growth inhibition above about 70%; inactive = the rest.

Experiment [1] in a line: NCI Yeast Anticancer Drug Screen. Data for the rad50 strain (AID 155).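 Also: 0% = growth of vehicle-only cultures of the same strain.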 The settings on record: S. cerevisiae rad50 strain growth inhibition; at 50.0 µM; hits give high values. The gist of the method: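 Growth of the mutant yeast was measured after compound exposure and referenced to vehicle-treated cultures.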
Experiment [2] in a line: NCI Yeast Anticancer Drug Screen. Data for the mec2-1 strain (AID 157). The settings on record: S. cerevisiae mec2-1 strain, at 50.0 µM, hits give high values. The procedure, abridged:
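Mutant yeast (mec2-1) grown with compound; growth inhibition relative to vehicle control reported.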

A short description of experiment [3]: NCI Yeast Anticancer Drug Screen. Data for the sgs1 mgt1 strain (AID 161).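 Also: 0% = growth of cultures given vehicle only.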 The settings on record: S. cerevisiae sgs1 mgt1 strain, at 50.0 µM, hits give high values. The procedure, abridged: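 This yeast growth screen uses a strain with defined DNA-repair lesions; compound-treated growth is compared with vehicle-treated growth.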
Experiment [4] can be described thus: NCI Yeast Anticancer Drug Screen. Data for the cln2 rad14 strain (AID 165).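 Also: 0% = growth equal to vehicle treated cultures.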 The settings on record: S. cerevisiae cln2 rad14 strain, at 50.0 µM, hits give high values. The gist of the method:
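Readout is yeast growth inhibition versus vehicle-treated controls, using a strain with cln2 and rad14 alterations exposed to compound.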

Experiment [5] can be described thus: NCI Yeast Anticancer Drug Screen. Data for the bub3 strain (AID 167). The settings on record: S. cerevisiae bub3 mutant strain, at 50.0 µM, hits give high values. The gist of the method:
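Whole-cell yeast assay. The mutant strain was incubated with compounds, and growth inhibition was determined by comparison with vehicle-treated cells.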

Experiment [6] can be described thus: NCI Yeast Anticancer Drug Screen. Data for the mlh1 rad18 strain (AID 175). The settings on record: S. cerevisiae mlh1 rad18 strain growth inhibition; at 50.0 µM; hits give high values. The procedure, abridged:
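Genetically defined yeast (DNA repair-deficient) exposed to compounds; growth inhibition determined relative to vehicle.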

For `CN1CCn2c(Br)ccc2C1=O`, the growth inhibition is 13.6% in experiment [1]; -11.6% in experiment [2]; -1.55% in experiment [3]; 8.45% in experiment [4]; 2.65% in experiment [5]; -3.3% in experiment [6].
As for `CCOc1nc(-c2ccccc2)cc(-c2ccc(N3CCOCC3)cc2)c1C#N`, the growth inhibition in experiment [1] was 19%; in experiment [2] it was 9.55%; in experiment [3], -7.4%; in experiment [4] it was -11.6%; in experiment [5], -4.5%; in experiment [6], 27.5%.
For the compound `CCC[N+]1=C/c2ccccc2OC(=O)/C=C\1[O-]`, the growth inhibition was -36.9% in experiment [1]; -11.3% in experiment [2]; -14.1% in experiment [3]; -8.95% in experiment [4]; 5.8% in experiment [5]; -1.1% in experiment [6].
For the compound `CCN(CC)CC(C)(C)C(O)c1ccc(OC)c2ccccc12` (stereo unspecified), the growth inhibition in experiment [1] was -6.15%; in experiment [2], 7.3%; in experiment [3], 17.9%; in experiment [4], -26.8%; in experiment [5], 9.45%; in experiment [6] it was 8.8%.
On to `CN(C)C=Nc1ccn(CCO)c(=O)n1`, for which the growth inhibition in experiment [1] is 21.6%; in experiment [2], -16.9%; in experiment [3] it was 23.6%; in experiment [4] it was 19.1%; in experiment [5] it was 21.9%; in experiment [6], 33.2%.
As to `COC(=O)/C(=N/NC(N)=O)C(C(=O)OC)C(=O)C(=O)Nc1ccc(Cl)cc1` (stereo unspecified), the growth inhibition in experiment [1] was 1.4%; in experiment [2] it was -21.8%; in experiment [3], -16.9%; in experiment [4], 13.8%; in experiment [5] it was -14.4%; in experiment [6] it was -34.5%.
For `COc1ccc2ccccc2c1C(=O)/C=C/c1ccccc1`, the growth inhibition in experiment [1] was 35%; in experiment [2], 33.6%; in experiment [3], 38.9%; in experiment [4] it was 47.8%; in experiment [5] it was 58.8%; in experiment [6], 39.4%.
`COc1cccc(C=Nc2cc(C)ccn2)c1O.COc1cccc(C=Nc2cc(C)ccn2)c1O.[Cu]`: the growth inhibition in experiment [1] was 3.45%; in experiment [2], -7.75%; in experiment [3], 9.75%; in experiment [4], 14.2%; in experiment [5], -11.6%; in experiment [6] it was 38.6%.
`COc1ccc2[nH]cc(CC(NC(C)=O)C(=O)O)c2c1` (stereo unspecified): the growth inhibition was 1.75% in experiment [1]; -0.9% in experiment [2]; 1.55% in experiment [3]; -0.5% in experiment [4]; 3.85% in experiment [5]; -1.25% in experiment [6].
In the case of `CC1=CC(O)C(Br)C(C)(C)C12CCC(C)(Cl)C(Br)C2` (stereo unspecified), the growth inhibition in experiment [1] is 90.1% (active); in experiment [2] it was 91% (active); in experiment [3], 89.8% (active); in experiment [4], 81.8% (active); in experiment [5], 89.9% (active); in experiment [6], 89.3% (active).
In the case of `O=S(=O)(O)c1cc2cc(S(=O)(=O)O)c(O)cc2cc1O`, the growth inhibition was -20.6% in experiment [1]; -7.55% in experiment [2]; -1.35% in experiment [3]; 3.55% in experiment [4]; -0.25% in experiment [5]; -7.9% in experiment [6].
Turning to `C#CC1(O)CCCCCCCCC2(CCCCCCCC1)OCCO2`, the growth inhibition was -10.7% in experiment [1]; -10.8% in experiment [2]; -18.2% in experiment [3]; 13.7% in experiment [4]; -5.85% in experiment [5]; 1.25% in experiment [6].
Regarding `CCOC(=O)c1oc2ccc([N+](=O)[O-])c3c2c1CCC3`, the growth inhibition in experiment [1] is 1.8%; in experiment [2] it was -1.95%; in experiment [3] it was -7%; in experiment [4] it was -2.35%; in experiment [5], -64%; in experiment [6], -8.05%.
In the case of `O=C1OC(=O)c2c1ccc1ccccc21`, the growth inhibition is -6% in experiment [1]; -21.6% in experiment [2]; 6.8% in experiment [3]; -8.35% in experiment [4]; 0.95% in experiment [5]; 14.8% in experiment [6].
Consider `CCCCCCO[Si](OCCCCCC)(OCCCCCC)OCCCCCC`, for which the growth inhibition in experiment [1] is -35.1%; in experiment [2] it was -32.4%; in experiment [3] it was -10.8%; in experiment [4], 17.4%; in experiment [5] it was -17.8%; in experiment [6], -17.4%.
Turning to `Nc1c(C(=O)Nc2cccc3c2C(=O)c2ccccc2C3=O)ccc2c1C(=O)c1ccccc1C2=O`, the growth inhibition in experiment [1] was 35.1%; in experiment [2], 10.1%; in experiment [3], 43.3%; in experiment [4], 26.7%; in experiment [5], 2.75%; in experiment [6] it was 24%.
For the compound `Cc1cc2nc(N)n[n+]([O-])c2cc1C`, the growth inhibition in experiment [1] was 8.4%; in experiment [2] it was 7.35%; in experiment [3], 2%; in experiment [4] it was -6.25%; in experiment [5], 1%; in experiment [6] it was -24.9%.
On to `COC(=O)C(C)CN1CCCCC1` (stereo unspecified), for which the growth inhibition was 20.1% in experiment [1]; 6.2% in experiment [2]; 22.1% in experiment [3]; -6.45% in experiment [4]; 31.9% in experiment [5]; 19.9% in experiment [6].
With `Cc1ncc(COP(=O)(O)O)c(C)c1O`, the growth inhibition in experiment [1] is -15.7%; in experiment [2], -10.1%; in experiment [3] it was -33.5%; in experiment [4] it was -33.6%; in experiment [5], -31.3%; in experiment [6], -13.6%.
With `COc1cc(/C=C(\C#N)C(N)=C(C#N)C#N)cc(O)c1O`, the growth inhibition was -32.5% in experiment [1]; -20.8% in experiment [2]; -19.6% in experiment [3]; 0.65% in experiment [4]; -24.3% in experiment [5]; -18.8% in experiment [6].
In the case of `CC(C)CC(O)C(CC(=O)Nc1ccccc1)S(=O)(=O)c1ccccc1` (stereo unspecified), the growth inhibition was -21.9% in experiment [1]; -16.4% in experiment [2]; -6.3% in experiment [3]; -28.6% in experiment [4]; -15.1% in experiment [5]; -11.8% in experiment [6].
